Data on 36 compounds can be found in PubChem BioAssay.

The subject of the assay is Wnt5a (protein binding on small-molecule microarray). In words: Wnt5a binders on small-molecule microarray, primary screen, biophysical, 635/667 nm fluorescence (AID 1142).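 Note: fluorescence read at 667 nm with signal to noise per printed feature.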 The settings on record: 635 nm fluorescence, higher = more signal.
As for `COc1ccc([Si](C)(C)[C@@H]2[C@@H](CCO)O[C@]3(C(=O)N(Cc4cccc(N5CCOC5=O)c4)c4ccccc43)[C@H]2C)cc1`, the composite z-score was 0.183.

Consider `CCOC(=O)C1=CC[C@H]2C(=O)N(c3ccccc3)C(=O)[C@@H]12`, for which the composite z-score stood at 0.125.

For `CCOC(=O)C[C@H]1[C@H](OC(=O)c2ccc(C(=O)c3ccccc3)cc2)[C@@H](NC(=O)Cc2ccc(OC)cc2)c2cc(OCCCO)ccc2N1C(=O)c1ccc2ccccc2n1`, the composite z-score came to 0.112.

In turn, `COC(=O)[C@@]1(Cc2ccc(F)cc2)[C@H]2c3cc(C(=O)N(C)C)n(Cc4cc(C)n(C)n4)c3C[C@H]2CN1C(=O)c1ccccc1` showed a composite z-score of 0.692.

Turning to `CCCC[C@@H]1C[C@H]1[C@@H](NC(=O)c1cccnc1)c1ccc(Cl)cc1`, the composite z-score is -0.769.

`[N-]=[N+]=Nc1ccccc1C[C@@]1(C(=O)N2CCCCC2)N=C(c2ccc(OCCCO)cc2)O[C@@H]1c1ccccc1N=[N+]=[N-]` gave a composite z-score of 0.648.

Consider `C=CCC(OC(C)=O)[C@@H]1[C@@H](N(Cc2ccc(-c3cccc(C(F)(F)F)c3)o2)C(=O)c2cccc3ccccc23)c2cc(OCCCO)ccc2N1C(=O)Cc1ccc2ccccc2c1` (stereo partly specified), for which the composite z-score was -0.078.

Take `CCCCN1CC=CC23O[C@@H]4C=CCOC(=O)[C@@H]4[C@H]2C(=O)N(CCCCCCO)[C@@H]3C1=O` (stereo partly specified): the composite z-score is -0.575.

On to `O=C1C2C=CC(C(O)C=Cc3ccc([N+](=O)[O-])cc3)N(n3cnnc3)C2C(=O)N1Cc1ccccc1` (stereo unspecified), for which the composite z-score was 0.0873.

In turn, `O=C1[C@H]2C=C(Br)[C@H](C[C@@H]2OCCCCCCO)[C@@]12CO2` displayed a composite z-score of 0.255.

In the case of `CCCCCCCCCCC(O)C1C=CC2C(=O)NC(=O)C2N1Nc1ccc(Cl)cc1Cl` (stereo unspecified), the composite z-score amounted to 0.333.

On to `C=CC1c2cc(O)c(OC)cc2CCN1Cc1cccc(OC(F)(F)F)c1` (stereo unspecified), for which the composite z-score is -0.415.

Compound `CC(C)[Si](C#C[Si](C(C)C)(C(C)C)C(C)C)(O[C@H](C)c1cn(Cc2ccccc2)nn1)C(C)C` came in with a composite z-score of 0.0406.

`O=C1O[C@H](c2ccccc2)[C@H](c2ccccc2)N2[C@H]1[C@@H](C(=O)NC[C@H](O)c1ccccc1)[C@]1(C(=O)Nc3ccc(C#CC4=CCCCC4)cc31)[C@H]2c1ccccc1OCCO` came in with a composite z-score of 0.401.

As for `COc1ccc(-c2cc3c(c(Cc4ccccc4)n2)[Si](C(C)C)(C(C)C)OC3)cn1`, the composite z-score is -0.153.

Consider `C=CCC(OC(C)=O)[C@@H]1[C@@H](N(Cc2ccc(-c3cccc(C(F)(F)F)c3)o2)C(=O)Cc2ccc(OC)cc2)c2cc(OCCCO)ccc2N1C(=O)c1ccc2ccccc2c1` (stereo partly specified), for which the composite z-score is -0.301.

`CCC(CC)C(O)C1C=CC2C(=O)N(c3ccccc3)C(=O)C2N1Nc1ccccc1` (stereo unspecified): the composite z-score turned out to be 0.213.

Take `CN1C(=O)C2C=CC(C(O)c3c(F)cccc3Cl)N(NC(=O)OC(C)(C)C)C2C1=O` (stereo unspecified): the composite z-score turned out to be 0.213.

In turn, `C=C[C@H](C)[C@@H](OC(=O)Nc1ccc(SC)cc1)c1ccc(O)c2ccccc12` came in with a composite z-score of 0.64.

For `COc1ccccc1CN1C(=O)c2ccccc2[C@@H](C(=O)NCc2ccccc2)[C@@H]1c1ccc(CO)cc1`, the composite z-score is -0.13.

As to `O=C1OCC=C[C@H]2OC34C=CCN(Cn5nnc6ccccc65)C(=O)[C@H]3N(CCCCCO)C(=O)[C@@H]4[C@@H]12` (stereo partly specified), the composite z-score amounted to 0.238.

Turning to `Cc1ccc(S[C@]2(C(=O)NCC(C)C)CC(=O)N(Cc3cc(C(F)(F)F)cc(C(F)(F)F)c3)[C@@H]2c2ccc(CO)cc2)cc1`, the composite z-score stood at 0.226.

As to `CS(=O)(=O)CCOC(=O)C1=CC(CCCO)=CC(C2CC2)N(Cc2cc3c(cc2Br)OCO3)C=C1C(=O)OCCS(C)(=O)=O` (stereo unspecified), the composite z-score amounted to 0.0339.

Regarding `C=CCOC(=O)[C@H]1[C@@H]2C(=O)O[C@@H](c3ccccc3)[C@@H](c3ccccc3)N2[C@@H](c2ccc(OCCOC(=O)[C@H]3C[C@H]4C(=O)N[C@@H](CCCCN(C)C)C(=O)N4[C@H]3c3cccc(OCCO)c3)cc2)[C@]12C(=O)Nc1ccc(I)cc12`, the composite z-score amounted to 0.559.

Compound `COc1ccc([Si](C)(C)[C@H]2[C@H](CC(=O)N3CCC[C@H]3CO)O[C@@]3(C(=O)N(Cc4cccc(N5CCOC5=O)c4)c4ccccc43)[C@@H]2C)cc1` gave a composite z-score of 0.307.

In turn, `O=C1OCCC=C[C@H]2OC34C=CCN(c5ccc(Cl)cc5)C(=O)[C@H]3N(CCCO)C(=O)[C@@H]4C12` (stereo partly specified) yielded a composite z-score of -0.047.

As for `COc1ccc(C(O)C2C=CC3C(=O)N(C)C(=O)C3N2N(c2ccccc2)c2ccccc2)c2ccccc12` (stereo unspecified), the composite z-score was 0.151.

Turning to `COCC(=C=CC[C@H](O)c1cccc(OCCO)c1)CCO`, the composite z-score is 0.461.

Compound `CC[C@@H]1C=C(C(=O)O)[C@H](c2ccc(C)cc2)N1S(=O)(=O)c1ccc(C)cc1` yielded a composite z-score of -0.412.

In the case of `O=C1NC(=O)C2C1C=CC(C(O)C1CC=CCC1)N2Nc1ccccn1` (stereo unspecified), the composite z-score was determined as 0.524.

In turn, `COc1ccc(C(=O)Nc2cccc(CN3C(=O)[C@]4(O[C@H](CCn5cc(CCO)nn5)[C@@H]([Si](C)(C)c5ccc(OC)cc5)[C@@H]4C)c4ccccc43)c2)cc1` yielded a composite z-score of 0.224.

The compound `CS(=O)(=O)CCOC(=O)C1=CC(CCCO)=CC(c2ccc(CN3CCCC3)cc2)N(Cc2cccc(OC(F)(F)F)c2)C=C1C(=O)OCCS(C)(=O)=O` (stereo unspecified) had a composite z-score of 0.531.

`COC(=O)c1c2oc(c1C(=O)OC)C(=O)N[C@@H](C(C)C)Cn1cc(nn1)C1(CCCCC1)NC(=O)N[C@H](CO)CC2` yielded a composite z-score of 0.432.

As to `O=C1O[C@@H](c2ccccc2)[C@@H](c2ccccc2)N2[C@@H](c3ccc(OCCO)cc3)[C@]3(C(=O)Nc4ccc(C#CCCO)cc43)[C@@H](C(=O)NC[C@H](O)c3ccccc3)[C@H]12`, the composite z-score amounted to 0.425.

As to `CC(c1ccccc1)C(O)C1C=CC2C(=O)N(c3ccccc3)C(=O)C2N1Nc1ccccc1` (stereo unspecified), the composite z-score was 0.821.

`CC1CC/C=C\[C@H]2OC34C=CCN(Cc5ccccc5)C(=O)[C@H]3N(C(C)CO)C(=O)[C@@H]4C2C(=O)O1` (stereo partly specified) registered a composite z-score of -0.125.
